Measured values published in PubChem BioAssay AID652067 (The Scripps Research Institute Molecular Screening Center, 2013).
About 5,400 (1.5%) of roughly 370,000 compounds were called active.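 How the source made its calls: active means activation above the mean of all tested compounds plus 3 SD (cut at about 5.5% in these data); inactive means the rest.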 This excerpt belongs to a sample that is enriched for actives.

Tested on: DAF-12 nuclear receptor (Haemonchus contortus)
Assay: H. contortus DAF-12 nuclear receptor activators, primary screen, cell-based, luminescence, HEK293, lit1-tk-luc reporter (AID 652067);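 further: 100% = response to 3 µM Δ7-dafachronic acid high control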
Conditions: HEK293 hcDAF-12 lit1-tk-luc reporter, at 6.8 µM, active compounds read high, 0% DMSO, 100% Δ7-dafachronic acid

activation, inactive:
Cc1ccc(S(=O)(=O)C(C#N)c2nc3ccccc3nc2N2CCCC2)cc1C (stereo unspecified) -0.94%
CC1CCCCC1NC(=O)/C(C#N)=C/C=C/c1ccccc1[N+](=O)[O-] (stereo unspecified) -0.31%
O=S(=O)(c1ccccc1)N1CCC(c2nc3ccccc3o2)CC1 2.42%
Cc1ccc(S(=O)(=O)N(C)C)cc1NC(=O)C(C)OC(=O)c1ccc2ccccc2n1 (stereo unspecified) 0.62%
COCCN(CCOC)S(=O)(=O)c1ccc(C(=O)Nc2nc3c(s2)CCc2ccccc2-3)cc1 -3.08%
COc1ccc(-n2c(COc3ccc(C)cc3)nnc2SCC(=O)Nc2ccc(Oc3ccccc3)cc2)cc1 -2.93%
C/C(=N\OC(=O)c1ccccc1)c1c(C)nc2cc(C)ccn12 -1.05%
CCOc1ccccc1C(=O)N1CCC[C@@H]1C(=O)N1CCC[C@H]1C(=O)NCc1ccccc1 -0.98%
CCOC(=O)c1nc(-c2ccc3c(c2)OCO3)[nH]c1C 4.99%
O=C(Nc1ccc(N2CCOCC2)c(Cl)c1)c1ccc(S(=O)(=O)N2CCOCC2)cc1 -2.07%
COc1cccc(N2CCN(CC(=O)N(C)Cc3ccc(F)cc3)CC2)c1 -2.02%
O=C1Nc2ccccc2C1=NN=Cc1ccco1 1.9%
CCCCn1c(N)c(N(CCOC)C(=O)c2cccc(S(=O)(=O)N3CCCCC3)c2)c(=O)[nH]c1=O -0.97%
CC(CCc1ccccc1)NCC(O)c1cccc([N+](=O)[O-])c1 (stereo unspecified) -0.61%
FC(F)(F)Oc1ccc(-c2cn3cccnc3n2)cc1 0.45%
C[C@H]1[C@H](c2ccccc2)Oc2cc(Br)ccc2S(=O)(=O)N1Cc1cccc(F)c1 -0.73%
Cc1cccc(C)c1NC(=O)CSc1nc2c([nH]1)c(=O)n(C)c(=O)n2C -0.94%
COc1ccc(N2CCN(CCNS(=O)(=O)c3ccc(Cl)s3)CC2)cc1 0.26%
COC(=O)c1c(NC(=O)COC(=O)[C@@H](NS(=O)(=O)c2ccccc2)C(C)C)sc2c1CCC2 1.86%
C=C(C)C1CC23C(=O)C4(C(=O)c5ccccc5)C[C@@]5(C)CCC(CC2C1(C)C)(C4=O)C35OC (stereo partly specified) -1.07%
CCCC1CCC2(CCCN2CCOC(=O)NCc2ccccc2)CC1 (stereo unspecified) -0.18%
CC(C)CC(=O)NC(=S)NNC(=O)c1cccc([N+](=O)[O-])c1 1.89%
Cc1cc(C)cc(NC(=O)C(OC(=O)c2ccc(O)cc2)c2ccccc2)c1 (stereo unspecified) 2.07%
O=C(Nc1ccc([N+](=O)[O-])cc1)OCCc1ccccn1 1.17%
COc1ccc(-c2cc(C(=O)NC(C(=O)O)C(C)C)c(C)o2)cc1OC (stereo unspecified) 1.96%
COc1ccc2nc3n(c(=O)c2c1)-c1ccc(Cl)cc1C(=O)NC3Cc1ccccc1 (stereo unspecified) -2.8%
CCc1ccccc1NC(=O)NCCN1CCCCC1 -0.86%
CCOC(=O)c1c(C2CC2)csc1NC(=O)CSCc1c(C)noc1C -3.08%
O=C(CCCCCN1C(=O)C2C3C=CC(C3)C2C1=O)Nc1ccccc1 (stereo unspecified) -1.48%
CC(=O)O[C@@]1(C(C)=O)CCC2[C@H]3C=C(C)C4=CC(=O)CC[C@@]4(C)C3CC[C@]21C (stereo partly specified) -1.02%
CC(=O)c1ccc(N=C2SCCCN2C(=O)C2CCCCC2)cc1 1.46%
COC(=O)[C@]12C[C@H](CC(=O)NCCCN3CCCC3=O)C(=O)N(CCc3ccc(OC)c(OC)c3)C1=C[C@H](COCc1ccccc1)O[C@@H]2C -0.83%
CS(=O)(=O)Nc1ccccc1C(=O)OCC(=O)NC1CC1 0.83%
Cc1ccc(Cl)cc1NC(=O)C1CCCN(c2cnccn2)C1 (stereo unspecified) -1.45%
CCc1cc2c(=O)c(-c3nc4ccccc4n3C)c(CCCC(=O)O)oc2cc1OC(=O)C(C)(C)C -0.74%
CCn1c(SC)nc(O)c(C(c2ccc(OC)c(O)c2)c2c(O)nc(SC)n(CC)c2=O)c1=O -1.4%
Cc1ccccc1Nc1nc(N)nc(COC(=O)CCC(=O)c2ccc(F)cc2)n1 -0.96%
CC(Sc1nnc(CNC(=O)c2ccccc2F)n1C)C(=O)Nc1nccs1 (stereo unspecified) -0.26%
COc1cccc(C(NC(C)=O)c2nc(-c3cnc4ccccc4c3)cs2)c1 (stereo unspecified) -2.08%
COc1cc(OC)cc(-c2cc3ccc(F)cc3cn2)c1 3.13%
COc1cccc(N(C)C(=O)[C@@H](C)[C@@H](O)c2ccc3ccccc3c2)c1 -0.46%
Cc1cc(C)n2ncc(C(=O)Nc3ccc4c(c3)OCCO4)c2n1 -0.67%
Cc1cccc(NC(=O)c2cccc(C(=O)Nc3cccc(C)c3C)n2)c1C 0.52%
C=CCN1C(=O)[C@@H](CC(=O)N2CCN(C(=O)OCC)CC2)[C@]2(C(=O)OCC)CCCCC/C=C/12 0.11%
N#Cc1ccc(OCCCN2CCC(C(O)(c3ccccc3)c3ccccc3)CC2)c(F)c1 -0.43%

activation, active:
COc1cccc2sc(Nc3nc(C)c(C(C)=O)s3)nc12 6.52%
NS(=O)(=O)c1ccccc1NC(=O)c1c(O)c2ccccc2[nH]c1=O 15.2%
Cc1ccccc1Nc1nnc(SCC(=O)c2cc3ccccc3o2)s1 7.93%
O=C(NCCCn1ccnc1)c1cc(-c2ccccc2)on1 6.25%
O=C(Nc1cccc(F)c1)c1cc(-c2ccco2)nc2ccccc12 5.67%
O=C(CSC(=S)N1CCOCC1)c1ccccc1 6.9%
Cc1csc(NC(=O)Nc2ccccc2[N+](=O)[O-])n1 13.9%
O=C(Cn1ccc([N+](=O)[O-])n1)NCc1cccs1 10.1%
CCc1ccc(-c2cc(C(=O)NN3CCN(C)CC3)c3ccccc3n2)cc1 6.67%
COc1cccc(/C=C(/CC(=O)Nc2ccc(N3CCOCC3)cc2)c2nc3ccccc3s2)c1 6.15%
Cc1ccc(N/C=C/C(=O)c2ccccc2)cc1C 15%
